Inconclusive results are not listed. Activity calls are given as the source filed them. The call rests on the fitted dose curve; in most records, active means well fitted curve in the direction sought with a large enough effect; inconclusive means small, poorly fitted or top-dose-only effect, or another doubt; inactive means no such curve, though single readings can be large; an effect the other way counts as inactive or inconclusive.
Tests used:
Hek293T = test: Primary qHTS to identify gynecologic anti-cancer compounds using libraries of approved drugs and bioactive compounds (AID 1345084); conditions: Gynecologic cancer cell panel viability, ATPlite luminescence, 48 h, control line for the selectivity index; series mostly up to 57.5 µM; further: nearly all actives have a fitted effect of over 55% in size
Procedure, shortened: (§1)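 Cytotoxicity screen measuring ATP content by luciferase luminescence. Each compound is applied at five concentrations for 48 h at 37 C with 5% CO2.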

JEG-3 = test: as above; conditions: Gynecologic cancer cell panel viability, ATPlite luminescence, 48 h; series mostly up to 57.5 µM
Procedure, shortened: as §1

Tov-21-G = test: as above; conditions: Gynecologic cancer cell panel viability, ATPlite luminescence, 48 h; series mostly up to 57.5 µM
Procedure, shortened: as §1

OV90 = test: as above; conditions: Gynecologic cancer cell panel viability, ATPlite luminescence, 48 h; series mostly up to 57.5 µM
Procedure, shortened: as §1

PA-1 = test: as above; conditions: Gynecologic cancer cell panel viability, ATPlite luminescence, 48 h; series mostly up to 57.5 µM
Procedure, shortened: as §1

Tov112D = test: as above; conditions: Gynecologic cancer cell panel viability, ATPlite luminescence, 48 h; series mostly up to 57.5 µM
Procedure, shortened: as §1

astro = test: Drug repurposing screens with cells derived from glioblastoma tumor samples (AID 1345199); conditions: viability, ATP luminescence, 48 h; series mostly up to 45.9 µM; further: nearly all actives have a fitted effect of over 40% in size; on activity, negative = cell killing: on the % scale 0 is the no-effect control and ±100 the full control effect
Procedure, shortened: (§2)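 Four patient lines of CD133+ GBM neurospheres were screened at several concentrations; hits were retested in those lines plus three slower-growing GBM lines, using 48-hour treatment and ATP-based viability.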

SKOV3 = test: Primary qHTS to identify gynecologic anti-cancer compounds using libraries of approved drugs and bioactive compounds (AID 1345084); conditions: Gynecologic cancer cell panel viability, ATPlite luminescence, 48 h; series mostly up to 57.5 µM; further: nearly all actives have a fitted effect of over 55% in size
Procedure, shortened: as §1

[1] = Drug repurposing screens with cells derived from glioblastoma tumor samples (AID 1345199); conditions: GBM patient neurospheres viability, ATP luminescence, 48 h; further: nearly all actives have a fitted effect of over 40% in size; on activity, negative = cell killing: on the % scale 0 is the no-effect control and ±100 the full control effect
Procedure, shortened: as §2

[2] = qHTS assay to identify inhibitors of the type 1 interferon - major histocompatibility complex class I in skeletal muscle: Counter screen cell viability and HiBit confirmation (AID 1347412); conditions: iHSKM muscle cells + IFN-b, HiBiT or CellTiter-Glo, 24 h; further: nearly all actives have a fitted effect of over 60% in size
From the text: Assay Submitter (PI): Travis B. Kinder Ph.D. & James Inglese Ph.D. Assay Development and Screening Technology Laboratory (ADST) National Center for Advancing Translational Sciences (NCATS), Rockville, MD National Institute of Health (NIH), Bethesda, Maryland Idiopathic inflammatory myopathies, collectively referred to as myositis, are a group of rare autoimmune diseases characterized by skeletal muscle inflammation, weakness, and usually accompanied by systemic pathologies of the skin, lungs, or vasculature. Current immunosuppressive therapies and glucocorticoids are often not curative and are accompanied by harsh side effects, especially in children with juvenile myositis. We initiated a drug repurposing and development program to identify more targeted, less toxic therapeutics to treat myositis. Although its cause is not known, muscle from a subset of patients have an abundance of the inflammatory type 1 interferon (IFN) and a down-stream product major histocompatibility complex class I (MHC class I), which are both thought to contribute to damage and weakness. We conducted quantitative high throughput screening on 6,576 compounds (4,679 unique) through a series of cell-based assays to identify those that inhibit the IFN-stimulated expression of MHC class I in muscle precursor cells (myoblasts). The compound identification and evaluation strategy utilized a primary screen with reporter-tagged MHC class I in genome-engineered myoblasts, ATP content counter screen for viability, HLA-ABC immunofluorescence secondary screen, and HLA-B RT-qPCR tertiary screen. The primary screen utilized CRISPR/Cas9 genome-engineering of immortalized human myoblasts, C25cl48, where a pro-luminescent reporter HiBit was fused to the C-terminus of endogenous MHC class I allele HLA-B*08:01 (HLA-B HiBit myoblasts). HiBit is an 11 amino acid fragment of NanoLuc luminescent reporter (Promega Corporation), and when complexed to the larger LgBit fragment, the reconstituted enzyme produces light in the presence of furimazine substrate (Schwinn et al., 2018). Briefly, HLA-B HiBit myoblasts were plated into 1536-well plates, treated with 4.0 ng/ml human IFN-beta and 650 inhibitory compounds identified from primary screening in a 12-point, 1:3 titration with a high final concentration of 46 uM. Compounds were pinned into duplicate plates, with one for HiBit confirmation and one for ATP content viability assay. After 24 hrs of treatment, cells were assayed by either Nano-Glo HiBiT Lytic Detection System (Promega) or CellTiter Glo (Promega), and luminescence measured by a ViewLux 1430 Ultra HTS (Perkin Elmer). References: Schwinn MK, Machleidt T, Zimmerman K, Eggers CT, Dixon AS, Hurst R, Hall MP, Encell LP, Binkowski BF, Wood K V. 2018. CRISPR-Mediated Tagging of Endogenous Proteins with a Luminescent Peptide. ACS Chem Biol 13:467-474. doi:10.1021/acschembio.7b00549
PROTOCOL TABLE (as described by Inglese et al., 2007) SEQUENCE No. (e.g., 1, 2, 3, etc.); […] (e.g., Cells, Incubation, Reagent, etc.); VALUE; DESCRIPTION 1a; Cells; 5 uL; Use a Multidrop Combi (Thermo Scientific) to seed 300 cells/well into 16 Greiner 1536 well white/solid bottom, high base, TC plates in 5 ul/well of iHSKM growth medium (GM) without dexamethasone into columns 1+2. […]

[3] = at 45.9 µM (top of the series), tumour line B
[4] = at 46.1 µM (top of the series), tumour line C
[5] = at 45.9 µM (top of the series), tumour line D
[6] = at 46 µM (top of the series), tumour line A
[7] = at 20 µM (top of the series), tumour line C
[8] = at 21.2 µM (top of the series), tumour line B
[9] = at 21.2 µM (top of the series), tumour line D
Potency means the concentration at half of the fitted maximal effect.

CCc1cccc(N(C)C(N)=Nc2cccc3ccccc23)c1
inactive: Potency (Hek293T) | Potency (JEG-3) | Potency (Tov-21-G)

COCC(=O)O[C@]1(CCN(C)CCCc2nc3ccccc3[nH]2)CCc2cc(F)ccc2[C@@H]1C(C)C
inactive: Potency (Hek293T) | Potency (PA-1) | Potency (Tov-21-G) | Potency (Tov112D)
active: Potency (OV90) 22.4 µM | Potency (astro) 10 µM

CN(C)CC/C=C1\c2ccccc2COc2ccccc21
inactive: Potency (Hek293T) | Potency (JEG-3) | Potency (PA-1) | Potency (SKOV3) | Potency (Tov-21-G) | Potency (Tov112D) | activity, negative = cell killing [1, 3] -27.9% | activity, negative = cell killing [1, 4] -1.82% | Potency (astro)
active: Potency ([1]; tumour line A) 14.1 µM

CC(=O)[C@]1(O)Cc2c(O)c3c(c(O)c2[C@@H](O[C@H]2C[C@H](N)[C@H](O)[C@H](C)O2)C1)C(=O)c1ccccc1C3=O
active: Potency (Hek293T) 0.708 µM | Potency (OV90) 3.16 µM | Potency (PA-1) 0.282 µM | Potency (SKOV3) 1.78 µM | Potency (Tov-21-G) 0.794 µM | Potency (Tov112D) 0.562 µM | Potency (astro) 0.398 µM | Potency ([2]; HiBiT) 0.883 µM

CC(C)COCC(CN(Cc1ccccc1)c1ccccc1)N1CCCC1 (stereo unspecified)
active: Potency (OV90) 25.1 µM | Potency ([1]; tumour line A) 11.2 µM | Potency ([1]; tumour line D) 11.2 µM | Potency (astro) 35.5 µM
inactive: Potency (Tov-21-G) | activity, negative = cell killing [1, 4] -7.32%

NC(N)=NC(=O)Cc1c(Cl)cccc1Cl
active: Potency ([1]; tumour line A) 5.62 µM
inactive: Potency (Hek293T) | Potency (JEG-3) | Potency (PA-1) | Potency (SKOV3) | Potency (Tov-21-G) | Potency (Tov112D) | activity, negative = cell killing [1, 4] -19.8% | Potency (astro)

CC(N=C(NC#N)Nc1ccncc1)C(C)(C)C (stereo unspecified)
inactive: Potency (Hek293T) | Potency (OV90) | Potency (PA-1) | Potency (SKOV3) | Potency (Tov-21-G) | Potency (Tov112D) | activity, negative = cell killing [1, 3] -17.7% | activity, negative = cell killing [1, 5] -6.7% | activity, negative = cell killing [1, 4] -1.36%

CC1=NS(=O)(=O)c2cc(Cl)ccc2N1
inactive: Potency (Hek293T) | Potency (JEG-3) | Potency (PA-1) | Potency (Tov-21-G) | Potency (Tov112D) | activity, negative = cell killing [1, 3] -1.9% | activity, negative = cell killing [1, 5] 2.33% | activity, negative = cell killing [1, 6] -21.7% | activity, negative = cell killing [1, 4] 8.3% | Potency (astro)

CCN(CC)CCNC(=O)c1cc(S(C)(=O)=O)ccc1OC
inactive: Potency (JEG-3) | Potency (OV90) | Potency (PA-1) | Potency (SKOV3) | Potency (Tov-21-G) | Potency (Tov112D) | activity, negative = cell killing [1, 7] -10.9% | activity, negative = cell killing [1, 8] -7.73% | activity, negative = cell killing [1, 9] -4.2%

COc1cc(C(=O)OCCCN2CCCN(CCCOC(=O)c3cc(OC)c(OC)c(OC)c3)CC2)cc(OC)c1OC
inactive: Potency (Hek293T) | Potency (JEG-3) | Potency (PA-1) | Potency (SKOV3) | Potency (Tov112D) | activity, negative = cell killing [1, 4] -7.95%
active: Potency ([1]; tumour line A) 3.98 µM | Potency ([1]; tumour line D) 22.4 µM

CN1CCN(C2=Nc3ccccc3Oc3ccc(Cl)cc32)CC1
inactive: Potency (Hek293T) | Potency (JEG-3) | Potency (PA-1) | Potency (SKOV3) | Potency (Tov-21-G) | Potency (Tov112D) | activity, negative = cell killing [1, 7] -15.4% | activity, negative = cell killing [1, 8] -17.3% | activity, negative = cell killing [1, 9] -18.3% | Potency (astro)
active: Potency ([1]; tumour line A) 12.6 µM

CC(C)(C)NCC(O)c1cc(O)cc(O)c1 (stereo unspecified)
inactive: Potency (Hek293T) | Potency (JEG-3) | Potency (PA-1) | Potency (SKOV3) | Potency (Tov-21-G) | Potency (Tov112D) | activity, negative = cell killing [1, 3] 0.586% | activity, negative = cell killing [1, 5] -16.8% | activity, negative = cell killing [1, 6] -15.6% | activity, negative = cell killing [1, 4] -15.7% | Potency (astro)

c1cc(CN2CCCCC2)cc(OCCCNc2nc3ccccc3s2)c1
inactive: Potency (JEG-3) | Potency (PA-1) | Potency (Tov-21-G) | Potency (Tov112D)

C[n+]1cc2c3c(ccc2c2ccc4cc5c(cc4c21)OCO5)OCO3
active: Potency (Hek293T) 8.91 µM | Potency (OV90) 11.2 µM | Potency (PA-1) 5.01 µM | Potency (SKOV3) 3.55 µM | Potency (Tov-21-G) 7.94 µM | Potency (Tov112D) 10 µM | Potency (astro) 4.47 µM | Potency ([2]; HiBiT) 1.11 µM | Potency ([2]; Viability) 2.22 µM

O=C1NCN(c2ccccc2)C12CCN(CCCC(c1ccc(F)cc1)c1ccc(F)cc1)CC2
active: Potency (JEG-3) 31.6 µM | Potency (OV90) 20 µM | Potency (astro) 12.6 µM
inactive: Potency (Tov-21-G)

C[C@H](CS)C(=O)N1CCC[C@H]1C(=O)O
inactive: Potency (Hek293T) | Potency (JEG-3) | Potency (PA-1) | Potency (Tov-21-G) | Potency (Tov112D) | activity, negative = cell killing [1, 3] 1.21% | activity, negative = cell killing [1, 5] -0.196% | activity, negative = cell killing [1, 6] -14.4% | activity, negative = cell killing [1, 4] -15.5% | Potency (astro)

CCN(CC)CCCN(c1ccccc1)C1Cc2ccccc2C1
inactive: Potency (JEG-3) | Potency (PA-1) | Potency (Tov-21-G) | Potency (Tov112D)
active: Potency (astro) 12.6 µM

CCCC(C(=O)OCCN(CC)CC)(c1ccccc1)c1ccccc1
inactive: Potency (JEG-3)
active: Potency (OV90) 12.6 µM

NC(N)=N/N=C/c1c(Cl)cccc1Cl
active: Potency ([1]; tumour line A) 15.8 µM
inactive: Potency (Hek293T) | Potency (JEG-3) | Potency (PA-1) | Potency (Tov-21-G) | Potency (Tov112D) | activity, negative = cell killing [1, 4] 0.325% | Potency (astro)

CC(C)(C)c1ccc(C(=O)CCCN2CCC(OC(c3ccccc3)c3ccccc3)CC2)cc1
active: Potency ([1]; tumour line A) 2.51 µM | Potency ([1]; tumour line B) 25.1 µM | Potency ([1]; tumour line D) 5.01 µM | Potency (astro) 12.6 µM
inactive: Potency (JEG-3) | Potency (Tov-21-G) | Potency (Tov112D) | activity, negative = cell killing [1, 4] -18.9%

Nc1nc(N)c2nc(-c3ccccc3)c(N)nc2n1
inactive: Potency (JEG-3) | Potency (SKOV3) | activity, negative = cell killing [1, 4] 0.453%
active: Potency (Tov-21-G) 20 µM | Potency ([1]; tumour line A) 12.6 µM | Potency ([1]; tumour line B) 28.2 µM

CN(C)CCCN1c2ccccc2Sc2ccc(C(F)(F)F)cc21
inactive: Potency (JEG-3)

O=C(CCCN1CCC(O)(c2cccc(C(F)(F)F)c2)CC1)c1ccc(F)cc1
inactive: Potency (Hek293T) | Potency (JEG-3) | Potency (PA-1) | Potency (SKOV3) | Potency (Tov-21-G) | Potency (Tov112D) | Potency (astro)

OCCN1CCN(CC/C=C2/c3ccccc3Sc3ccc(C(F)(F)F)cc32)CC1
active: Potency (OV90) 10 µM | Potency ([1]; tumour line A) 2 µM | Potency (astro) 31.6 µM
inactive: Potency (JEG-3) | Potency (Tov-21-G) | Potency (Tov112D) | activity, negative = cell killing [1, 4] -15%

Nc1ncn([C@@H]2O[C@H](CO)[C@@H](O)[C@H]2O)c(=O)n1
active: Potency (JEG-3) 10 µM | Potency (PA-1) 10 µM | Potency (Tov-21-G) 12.6 µM | Potency ([2]; HiBiT) 14 µM
inactive: Potency (OV90)

Source: PubChem BioAssay (NCATS)
